Drawing on ChEMBL document CHEMBL3988442, “University of Dundee, Small-Polar-MMV Screening Library” (2021), this text covers Percent Effect for ten compounds.

For some assays here: Results with a measured potency or affinity are listed apart.

Holding throughout (design): scale not given: direction of the effect not stated beside the values
Assay [1] concerns the target Protein translocase subunit SecA (Escherichia coli (strain K12)) (UniProt P10408). Briefly: Assay to Identify E. coli SecA ATPase Inhibitors. The class given is functional. The settings on record: 30 µM.
The target in assay [2] is T1, Ubiquitin-activating enzyme e1, putative (Leishmania donovani (strain BPK282A1)) (UniProt E9BSI1).
T1 sequence (whole entry): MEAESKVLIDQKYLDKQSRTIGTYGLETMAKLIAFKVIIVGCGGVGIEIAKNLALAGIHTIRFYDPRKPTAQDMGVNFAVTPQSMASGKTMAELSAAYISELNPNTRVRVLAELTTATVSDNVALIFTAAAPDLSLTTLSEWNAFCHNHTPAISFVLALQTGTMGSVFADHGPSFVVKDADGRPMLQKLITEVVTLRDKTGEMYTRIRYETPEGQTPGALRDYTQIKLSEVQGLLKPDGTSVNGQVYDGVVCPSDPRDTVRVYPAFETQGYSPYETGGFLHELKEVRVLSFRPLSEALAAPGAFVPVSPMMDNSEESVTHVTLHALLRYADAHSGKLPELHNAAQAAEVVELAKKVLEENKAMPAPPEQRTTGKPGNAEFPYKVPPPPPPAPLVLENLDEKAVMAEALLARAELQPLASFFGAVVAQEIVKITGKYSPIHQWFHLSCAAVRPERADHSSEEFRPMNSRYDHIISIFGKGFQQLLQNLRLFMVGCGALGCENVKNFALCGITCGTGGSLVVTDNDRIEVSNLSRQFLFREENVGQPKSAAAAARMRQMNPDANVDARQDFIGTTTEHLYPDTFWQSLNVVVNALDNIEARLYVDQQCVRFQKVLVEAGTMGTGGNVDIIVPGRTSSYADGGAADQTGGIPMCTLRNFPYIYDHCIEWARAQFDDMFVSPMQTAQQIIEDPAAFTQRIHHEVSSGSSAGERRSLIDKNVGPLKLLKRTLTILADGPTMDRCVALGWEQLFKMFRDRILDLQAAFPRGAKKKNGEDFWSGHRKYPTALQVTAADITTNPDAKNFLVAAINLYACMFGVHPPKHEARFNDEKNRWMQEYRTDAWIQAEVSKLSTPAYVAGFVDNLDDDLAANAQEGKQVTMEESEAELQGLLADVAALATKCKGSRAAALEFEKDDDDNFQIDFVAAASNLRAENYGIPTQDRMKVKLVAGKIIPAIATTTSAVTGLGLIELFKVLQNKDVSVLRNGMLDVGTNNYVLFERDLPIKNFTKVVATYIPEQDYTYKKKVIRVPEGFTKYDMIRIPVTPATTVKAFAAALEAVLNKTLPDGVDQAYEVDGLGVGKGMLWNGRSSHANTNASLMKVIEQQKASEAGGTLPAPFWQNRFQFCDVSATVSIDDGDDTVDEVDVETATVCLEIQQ
The assay is described as follows: Leishmania donovani Ubiquitin Activating Enzyme (LdE1). Type of assay: functional. The settings on record: 30 µM.

The target in assay [3] is AMP-activated protein kinase, AMPK (Homo sapiens) (UniProt P54646+O43741+P54619+Q9UGJ0+Q9Y478+Q13131+Q9UGI9). Briefly: AMP-dependent Kinase enzyme assay. An in vitro enzyme assay that detects ADP turnover that is directly proportional to AMPK activity. This uses naive AMPK that is activated during the assay with MK-8722. The note with it: 30 µM. The class given is functional.

The target in assay [4] is Sialic acid-binding Ig-like lectin 9 (Homo sapiens) (UniProt Q9Y336). Briefly: Hs-Siglec9 ALPHAscreen SOP 20170721. The settings on record: 10 µM.
Another assay deals with Trypanosoma cruzi. The assay is described as follows: Trypanosoma cruzi phosphomannomutase and mannose-1-phosphate guanylyltransferase assay. Type of assay: functional. The settings on record: 10 µM.
Assay [5] addresses T2, Arginase-2, mitochondrial (Homo sapiens) (UniProt P78540).
T2 sequence (whole entry): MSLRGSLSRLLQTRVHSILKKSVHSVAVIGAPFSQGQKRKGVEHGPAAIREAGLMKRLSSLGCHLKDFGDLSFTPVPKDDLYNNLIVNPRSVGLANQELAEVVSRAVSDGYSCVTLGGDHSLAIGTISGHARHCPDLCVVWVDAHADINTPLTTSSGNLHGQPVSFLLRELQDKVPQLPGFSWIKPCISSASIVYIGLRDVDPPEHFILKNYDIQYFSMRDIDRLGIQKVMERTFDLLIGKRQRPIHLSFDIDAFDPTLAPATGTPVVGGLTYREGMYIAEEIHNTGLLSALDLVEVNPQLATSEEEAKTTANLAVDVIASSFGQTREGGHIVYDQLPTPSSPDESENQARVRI
Briefly: in vitro enzyme assay to detect the production of urea directly proportional to the activity of Arginase II. Also: in the data most compounds retested in dose-response had high values. Type of assay: functional. The note with it: 33.3 µM.

In assay [6] the target is T3, Proteasome subunit beta (Trypanosoma cruzi) (UniProt O96673).
T3 sequence (whole entry): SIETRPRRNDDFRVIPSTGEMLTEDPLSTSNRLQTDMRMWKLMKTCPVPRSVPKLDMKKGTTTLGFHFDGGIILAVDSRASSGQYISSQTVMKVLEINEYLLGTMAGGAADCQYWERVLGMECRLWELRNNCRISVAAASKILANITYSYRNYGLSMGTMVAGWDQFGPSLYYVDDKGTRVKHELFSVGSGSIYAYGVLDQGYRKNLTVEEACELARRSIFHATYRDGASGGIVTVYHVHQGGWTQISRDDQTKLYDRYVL
The assay is described as follows: Trypanosoma cruzi proteasome chymotrypsin-like activity (TcProtChymo) assay. Also: in the data most compounds retested in dose-response had high values. The class given is functional. The note with it: 9.37 µM.

The species named for the next assay is Homo sapiens. Briefly: To identify inhibition of the IFN signalling (Jak-Stat) pathway via expression of an eGFP reporter gene under the control of an IFN-stimulated response element (ISRE) containing MxA promoter. The class given is functional. The settings on record: 30 µM. (In general: Reporter assays use an easily measured gene product as a stand-in for the process of interest.)

In assay [7] the target is T4, Tyrosyl-tRNA synthetase, putative (Trypanosoma cruzi (strain CL Brener)) (UniProt Q4DSP6).
T4 sequence (whole entry): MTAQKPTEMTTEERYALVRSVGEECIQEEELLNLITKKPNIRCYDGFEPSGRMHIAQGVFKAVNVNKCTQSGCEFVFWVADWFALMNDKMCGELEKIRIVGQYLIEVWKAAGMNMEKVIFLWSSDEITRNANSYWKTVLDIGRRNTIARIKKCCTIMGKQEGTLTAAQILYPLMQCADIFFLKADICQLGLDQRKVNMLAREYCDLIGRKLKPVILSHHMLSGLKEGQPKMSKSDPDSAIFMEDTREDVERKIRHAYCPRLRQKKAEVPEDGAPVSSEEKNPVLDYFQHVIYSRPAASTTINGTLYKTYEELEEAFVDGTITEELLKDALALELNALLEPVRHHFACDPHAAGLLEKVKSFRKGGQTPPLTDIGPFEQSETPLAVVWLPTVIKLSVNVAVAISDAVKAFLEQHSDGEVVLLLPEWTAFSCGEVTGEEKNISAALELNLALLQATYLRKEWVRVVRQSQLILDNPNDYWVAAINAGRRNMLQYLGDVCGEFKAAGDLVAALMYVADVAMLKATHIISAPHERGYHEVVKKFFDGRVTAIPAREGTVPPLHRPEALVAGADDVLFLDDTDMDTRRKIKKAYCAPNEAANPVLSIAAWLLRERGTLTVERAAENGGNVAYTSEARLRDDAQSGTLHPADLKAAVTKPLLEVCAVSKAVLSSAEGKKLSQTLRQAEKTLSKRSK
The assay is described as follows: Trypanosoma cruzi tyrosyl tRNA synthetase (TcYRS) _High Tyrosine SOP. Also: in the data most compounds retested in dose-response had high values. Type of assay: functional. The settings on record: 30 µM.

The target of assay [8] is T4, Tyrosyl-tRNA synthetase, putative (Trypanosoma cruzi (strain CL Brener)). The assay is described as follows: Trypanosoma cruzi tyrosyl tRNA synthetase (TcYRS) SOP. Type of assay: functional. The settings on record: 30 µM.
For assay [9], the target named is Chromo domain-containing protein 1 (Saccharomyces cerevisiae (strain ATCC 204508 / S288c) (Baker's yeast)) (UniProt P32657). The assay is described as follows: ScCHD-1 Enzyme Inhibition Assay. Also: in the data most compounds retested in dose-response had high values. Type of assay: functional. The settings on record: 30 µM.
Chain of Chromo domain-containing protein 1 (Saccharomyces cerevisiae (strain ATCC 204508 / S288c) (Baker's yeast)) (P32657 whole entry, the tested form may be a part): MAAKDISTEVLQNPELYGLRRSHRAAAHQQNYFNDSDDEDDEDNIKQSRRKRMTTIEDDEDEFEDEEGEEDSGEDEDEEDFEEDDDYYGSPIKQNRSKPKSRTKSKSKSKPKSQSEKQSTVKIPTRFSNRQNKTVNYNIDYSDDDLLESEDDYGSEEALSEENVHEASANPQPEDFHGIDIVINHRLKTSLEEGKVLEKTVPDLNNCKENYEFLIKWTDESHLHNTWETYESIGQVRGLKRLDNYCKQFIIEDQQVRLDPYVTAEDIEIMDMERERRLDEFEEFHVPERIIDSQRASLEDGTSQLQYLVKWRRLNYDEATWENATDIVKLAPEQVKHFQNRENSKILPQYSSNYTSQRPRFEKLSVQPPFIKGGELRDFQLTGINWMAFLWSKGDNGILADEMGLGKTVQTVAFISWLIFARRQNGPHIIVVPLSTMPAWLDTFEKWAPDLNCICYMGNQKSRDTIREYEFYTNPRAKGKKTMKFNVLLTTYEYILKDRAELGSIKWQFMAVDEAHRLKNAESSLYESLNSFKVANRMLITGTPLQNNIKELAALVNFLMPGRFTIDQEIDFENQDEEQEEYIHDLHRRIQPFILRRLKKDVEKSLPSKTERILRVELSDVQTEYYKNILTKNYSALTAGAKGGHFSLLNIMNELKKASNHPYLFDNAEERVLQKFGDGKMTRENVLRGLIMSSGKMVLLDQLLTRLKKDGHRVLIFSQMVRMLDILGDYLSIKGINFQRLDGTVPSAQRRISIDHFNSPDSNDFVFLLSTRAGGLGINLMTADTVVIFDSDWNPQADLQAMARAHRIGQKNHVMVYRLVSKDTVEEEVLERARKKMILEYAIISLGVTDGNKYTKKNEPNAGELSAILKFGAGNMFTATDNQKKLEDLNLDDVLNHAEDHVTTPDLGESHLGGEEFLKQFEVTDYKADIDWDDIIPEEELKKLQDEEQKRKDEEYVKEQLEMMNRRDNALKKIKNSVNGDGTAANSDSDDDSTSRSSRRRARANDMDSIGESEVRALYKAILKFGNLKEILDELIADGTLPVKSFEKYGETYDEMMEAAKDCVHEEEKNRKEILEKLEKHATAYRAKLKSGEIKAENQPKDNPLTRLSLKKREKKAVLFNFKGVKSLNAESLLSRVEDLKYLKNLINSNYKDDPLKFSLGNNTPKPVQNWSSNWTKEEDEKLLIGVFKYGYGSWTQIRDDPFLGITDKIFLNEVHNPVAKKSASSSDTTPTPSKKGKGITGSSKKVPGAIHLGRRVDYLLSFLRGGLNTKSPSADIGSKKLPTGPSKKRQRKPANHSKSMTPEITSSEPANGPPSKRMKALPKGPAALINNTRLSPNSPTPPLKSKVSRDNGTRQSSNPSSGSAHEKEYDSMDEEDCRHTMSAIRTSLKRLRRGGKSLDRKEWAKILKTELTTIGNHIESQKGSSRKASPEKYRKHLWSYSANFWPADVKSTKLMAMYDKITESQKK

Chain of Protein translocase subunit SecA (Escherichia coli (strain K12)) (P10408 whole entry): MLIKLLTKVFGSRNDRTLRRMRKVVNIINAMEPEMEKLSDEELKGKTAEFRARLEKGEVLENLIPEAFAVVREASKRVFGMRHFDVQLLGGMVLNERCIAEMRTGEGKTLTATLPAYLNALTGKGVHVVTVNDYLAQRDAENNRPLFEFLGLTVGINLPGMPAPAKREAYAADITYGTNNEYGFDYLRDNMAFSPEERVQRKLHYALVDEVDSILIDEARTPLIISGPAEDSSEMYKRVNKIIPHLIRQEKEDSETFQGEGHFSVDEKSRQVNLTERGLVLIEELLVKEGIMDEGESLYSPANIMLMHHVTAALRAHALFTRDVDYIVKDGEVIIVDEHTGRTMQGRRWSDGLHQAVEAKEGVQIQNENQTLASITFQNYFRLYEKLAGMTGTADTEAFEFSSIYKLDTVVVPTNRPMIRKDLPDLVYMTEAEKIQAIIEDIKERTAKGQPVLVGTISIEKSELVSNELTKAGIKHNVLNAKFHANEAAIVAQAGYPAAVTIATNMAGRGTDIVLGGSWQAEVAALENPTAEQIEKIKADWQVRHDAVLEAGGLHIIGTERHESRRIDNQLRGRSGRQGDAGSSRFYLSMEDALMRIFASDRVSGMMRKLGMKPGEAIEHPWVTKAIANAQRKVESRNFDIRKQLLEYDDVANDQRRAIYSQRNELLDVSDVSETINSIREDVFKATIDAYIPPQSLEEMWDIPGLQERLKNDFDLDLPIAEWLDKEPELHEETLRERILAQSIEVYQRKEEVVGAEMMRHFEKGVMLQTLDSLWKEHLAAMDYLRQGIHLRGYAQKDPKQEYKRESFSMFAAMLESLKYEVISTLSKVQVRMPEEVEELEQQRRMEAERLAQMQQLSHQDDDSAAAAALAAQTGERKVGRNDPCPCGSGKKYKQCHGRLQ
Chain of Sialic acid-binding Ig-like lectin 9 (Homo sapiens) (Q9Y336 whole entry): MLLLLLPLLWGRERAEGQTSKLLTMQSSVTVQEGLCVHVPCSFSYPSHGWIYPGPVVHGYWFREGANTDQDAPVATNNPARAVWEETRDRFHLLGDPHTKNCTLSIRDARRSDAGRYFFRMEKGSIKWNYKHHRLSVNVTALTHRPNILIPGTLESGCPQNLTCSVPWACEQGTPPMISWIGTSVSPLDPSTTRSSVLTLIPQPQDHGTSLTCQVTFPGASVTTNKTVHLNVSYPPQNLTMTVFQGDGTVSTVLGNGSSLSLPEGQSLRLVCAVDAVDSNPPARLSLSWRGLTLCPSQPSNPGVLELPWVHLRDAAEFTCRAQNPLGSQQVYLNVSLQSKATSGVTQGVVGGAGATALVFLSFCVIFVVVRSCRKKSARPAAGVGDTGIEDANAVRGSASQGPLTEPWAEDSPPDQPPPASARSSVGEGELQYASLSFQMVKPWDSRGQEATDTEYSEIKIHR

For the compound `CCCn1[nH]cc/c1=N\C(=O)CN1CCn2c(nnc2C2CC2)C1`, the Percent Effect in assay [1] was -2.72%; in [2] it was 21.1%; in [3], -11.3%; in assay [4] it was -5.47%; with Trypanosoma cruzi, -4.13%; in assay [5], 3.83%. The Percent Effect in assay [6] is 16.5%; in the assay listed under Homo sapiens, 22.7%; in assay [7], 5.39%; in [8] it was 9.76%; in assay [9] it was -10.1%.

As to `CCOCC(=O)N1C[C@@H](NC(C)=O)[C@H](c2ccc(OC)cc2)C1`, the Percent Effect was -0.132% in assay [1]; 5.33% in assay [2]; -8.83% in [3]; 9.11% in assay [4]; 2.63% with Trypanosoma cruzi; 18.8% in assay [5]. In addition, the Percent Effect in assay [6] is 15.2%; in the assay listed under Homo sapiens, 14.1%; in assay [7], 7.1%; in assay [8], 18.5%; in [9], -1.7%.

For the compound `COCCn1ccc(NC(=O)Nc2cccnc2)n1`, the Percent Effect in assay [1] was -2.55%; in assay [2], 0%; in assay [3], 3.19%; in [4], 3.76%; with Trypanosoma cruzi it was 2.82%; in assay [5], -7.1%. For the same compound, the Percent Effect in [6] is 15.6%; in the assay listed under Homo sapiens it was 21.2%; in assay [7] it was 3.19%; in [8], 7.79%; in [9], -6.3%.

Consider `Cn1ccnc1CC1CCCN(C(=O)Nc2cccn(C)c2=O)C1` (stereo not given), for which the Percent Effect in assay [1] was -3.36%; in assay [2] it was 5.41%; in assay [3], -17.1%; in assay [4], 6.3%; in the assay with Trypanosoma cruzi, 2.93%; in assay [5], 27.9%. Further, the Percent Effect is 12.9% in assay [6]; 4.41% in the assay filed under Homo sapiens; 8.91% in assay [7]; 13.4% in assay [8]; -5.06% in assay [9].

With `CN(CC1(O)CCCN(CCC2CCCCC2)C1=O)C1CCOCC1` (stereo not given), the Percent Effect in assay [1] is -5.39%; in assay [2], 10.7%; in [3], -4.88%; in assay [4] it was 15.6%; in the assay on Trypanosoma cruzi, 7.5%; in [5], 6.77%. In addition, the Percent Effect is 6.8% in assay [6]; 6.58% in the assay listed under Homo sapiens; 4.92% in assay [7]; 13.6% in [8]; -3.45% in [9].

Consider `Cc1nc[nH]c1CN1C[C@@H]2CC[C@H](C1)N(C(=O)CCNS(C)(=O)=O)C2`, for which the Percent Effect in assay [1] was -4.5%; in assay [2], -1.39%; in assay [3], -15.6%; in [4], 26.7%; with Trypanosoma cruzi, 4.57%; in assay [5] it was 17.7%. Also, the Percent Effect in assay [6] is 3.33%; in the assay listed under Homo sapiens it was -7.69%; in assay [7], 5.26%; in [8], 7.69%; in assay [9] it was -4.5%.

With `CC(=O)Nc1nc(C(=O)N2CCCC(n3nc(C)cc3C)C2)cs1` (stereo not given), the Percent Effect is -5.42% in [1]; 0% in assay [2]; 5.38% in assay [3]; -3.57% in assay [4]; -5.13% in the assay on Trypanosoma cruzi; -1.8% in assay [5]. Also, the Percent Effect is -7.02% in assay [6]; -2.38% in the assay listed under Homo sapiens; -2.46% in assay [7]; -11.1% in assay [8]; 5.41% in assay [9].

Consider `Cc1noc(Cl)c1CC(=O)N1CCCC(n2cccn2)C1` (stereo not given), for which the Percent Effect in assay [1] is -7.2%; in assay [2] it was 15.8%; in assay [3], -1.76%; in assay [4], 0.841%; with Trypanosoma cruzi it was -0.0934%; in assay [5], -3.96%. For the same compound, the Percent Effect in [6] was 0.592%; in the assay listed under Homo sapiens it was -4.99%; in [7], 10.3%; in [8], 16.1%; in assay [9], 1.45%.

For `CS(=O)(=O)N1C[C@@H]2CC[C@H](C1)N(Cc1cscn1)C2=O`, the Percent Effect is -4.04% in [1]; 11% in assay [2]; -5.85% in assay [3]; 7.01% in assay [4]; 6.35% with Trypanosoma cruzi; -4.39% in assay [5]. Besides, the Percent Effect in [6] is 9.85%; in the assay filed under Homo sapiens, 3.89%; in assay [7] it was 6.25%; in assay [8], 18.5%; in assay [9] it was -6.64%.

As for `CCn1c(C)cc(C(=O)N2CCCC(c3nc(C)no3)C2)c1C` (stereo not given), the Percent Effect in assay [1] was -3.15%; in [2], 15.6%; in assay [3] it was 3.61%; in assay [4], -3.42%; with Trypanosoma cruzi, 2.06%; in [5], 1.47%. The Percent Effect was 17.5% in assay [6]; 14.4% in the assay filed under Homo sapiens; 8.57% in assay [7]; 9.41% in assay [8]; -22.5% in assay [9].
